Pf growth 96h = P. falciparum growth inhibition at 96 hours. Potency, µM (titrated, usually from 28.7 µM), hits mostly inhibitors. P. falciparum luciferase reporter growth, 96 h. AID 504834. hit rate 6.9% among 320,000
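Parasite growth measured via integrated firefly luciferase reporter in P. falciparum. Infected erythrocytes at 2% hematocrit, 0.05% parasitemia final were treated 96 hours at 37 C under 5% CO2, and luminescence was read.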
SARS PLP yeast = blocks SARS-CoV papain-like protease in a yeast assay | hit rate 0.19% among 330,000 | S. cerevisiae expressing SARS-CoV PLpro, growth rescue | Potency, µM (doses to about 32.9 µM), hits mostly activators; calls by dose curve; further: nearly all actives have a fitted effect of over 55% in size
NS1 inh = inhibitors of influenza NS1 protein function; Potency, µM (doses to about 46.1 µM); hit rate 0.4% among 270,000; AID 2326; calls by dose curve; further: actives are rising curves; nearly all actives have a fitted effect of over 50% in size
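Compounds were scored for reversing the slow growth caused by influenza A NS1 in S. cerevisiae, measured by optical density at 600 nm. Assay medium contained 2% galactose at pH 6.0; NS1-free yeast of the same strain were the positive control.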
Pf growth 48h = inhibits P. falciparum growth in the first generation, 48 h | Potency, µM (series often up to 28.7 µM), actives largely listed as inhibitors | P. falciparum luciferase growth in erythrocytes, 48 h | hit rate 5.9% among 310,000
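Parasite viability was followed by luminescence of a genomically integrated firefly luciferase. Cultures held 0.1% parasitemia at 2% hematocrit (final), incubated under 5% CO2 at 37 C.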
HCV inhibitor = HCV inhibition | Potency, µM (top dose mostly 41.8 µM), usual class: inhibitors | AID 651820 | Huh7.5.1 HCVcc-Cre infection, luciferase reporter, 44 h | hit rate 3.4% among 340,000
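Luciferase read-out (15 sec integration) after a 15 min room-temperature substrate step quantifies HCVcc-Cre infection. Cells, 1,000 per well, had compound added 4 h post-plating, then virus at ~0.5 moi, and were cultured 44 h.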
AMA1-RON2 inh = inhibitors of Plasmodium falciparum AMA1-RON2 interaction; AID 720542; Potency, µM (series often up to 58.2 µM), hits mostly inhibitors; AlphaScreen AMA1-biotinylated RON2 peptide binding; hit rate 0.2% among 360,000; further: nearly all actives have a fitted effect of over 45% in size
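AMA1 (3D7) with his tag at 25 nM final met compounds first, then biotinylated RON2 peptide at 25 nM; detection used donor plus acceptor beads, 10 µg/mL apiece, read by AlphaScreen after 30 min at room temperature.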
Numbers stand for hits; - = inactive; ? = inconclusive; . = not tested or not shown; [ ] = dose if it differs, or a comment. Only some compounds are listed: those with a hit (about 12% of all), similar ones and a draw of the others. Unless noted, the call rests on the fitted dose curve; in most records, active means well fitted curve in the direction sought with a large enough effect; inconclusive means small, poorly fitted or top-dose-only effect, or another doubt; inactive means no such curve, though single readings can be large; an effect the other way counts as inactive or inconclusive.

SMILES	Pf growth 96h	SARS PLP yeast	NS1 inh	Pf growth 48h	HCV inhibitor	AMA1-RON2 inh
CC(C)(C)N1CC(c2nc3ccccc3n2CCOc2ccccc2)CC1=O (configuration not stated)	5.86µM	-	-	.	-	-
CN(c1ccccc1)S(=O)(=O)c1ccc(C(=O)Nc2nccs2)cc1	?	-	-	.	-	-
COc1ccc(-c2cc(C(=O)Nc3ccc(O)cc3)c3ccccc3n2)cc1OC	?	-	-	6.6µM	?	-
Oc1cc2c(cc1CN1CCN(c3ccccc3F)CC1)OCO2	?	-	-	9.3µM	-	?
CCOC(=O)c1c(-c2ccccc2)csc1NC(=O)C(C)NCCCN1CCOCC1 (configuration not stated)	?	-	.	?	10µM	-
CC(C)(C)NC(=O)NC(=O)CSc1ccc(S(=O)(=O)N2CCCCC2)cn1	?	-	.	?	-	-
Cc1ccc(Cn2c(SCCN3CCCCC3)nc3c2c(=O)n(C)c(=O)n3C)cc1	?	-	-	-	13µM	-
COc1cc(S(N)(=O)=O)c(OC)cc1N	-	-	-	-	-	-
Cc1c(NC(=O)OCCNC(=O)COc2c(Cl)cccc2Cl)sc(=S)n1C	9.3µM	-	-	?	-	-
COCCNC(=O)/C(C#N)=c1\s/c(=C\c2ccccc2OC(F)F)c(=O)n1Cc1ccccc1	-	-	-	-	.	.
CC(=O)NC(c1cccc(F)c1)c1nc(-c2cc(F)cc(Cl)c2)cs1 (configuration not stated)	.	.	.	.	.	-
CC(C)(C)n1nnnc1C(c1ccncc1)N(Cc1ccccc1)Cc1ccco1 (configuration not stated)	.	-	-	13µM	-	-
COc1cc(-c2cc(C(=O)Nc3c(Cl)cc(Cl)cc3Cl)c3ccccc3n2)cc(OC)c1OC	?	-	-	13µM	10µM	-[11.6 µM]
Cc1noc(/C=C/c2ccco2)c1S(=O)(=O)N1CCC(C(=O)NCc2ccco2)CC1	.	-	-	13µM	?	-
CCC(=O)Nc1ccc(Cl)c(NC(=S)NC(=O)COc2ccc(Cl)cc2)c1	1.9µM	-	-	-	-	-[2.32 µM]
CCOc1cc(/C=N/Nc2nc(C)cc(=O)[nH]2)ccc1O	-	-	-	?	-	-
CC(C)c1ccc(OCc2ccc(C(=O)NN3CCN(C)CC3)o2)cc1	?	-	-	-	?	-
COc1ccc(OC)c(S(=O)(=O)N2CCC(C(=O)N(C)Cc3ccccc3)CC2)c1	-	-	-	?	-	-
CCn1c(=O)cc(C(=O)OC)sc1=Nc1ccc(F)c(F)c1	-	-	-	.	13µM	-
Cc1cc(=O)oc(C)c1C(=O)NCCCN1CCN(c2ccc(F)cc2)CC1	0.738µM	-	-	?	-	-
CC(C)c1cccc(OCCN2CCCC2)c1	10µM	-	-	-	-	-
N=c1n(Cc2ccc(Cl)cc2)c2ccccc2n1CC(O)COc1ccccc1 (configuration not stated)	-	-	-	?	13µM	-
CC1(C)Cc2cccc(Oc3cc(NN4CCCCC4)c([N+](=O)[O-])cc3[N+](=O)[O-])c2O1	1.5µM	-	-	?	-	-
CCN(C(=O)CSc1nc2ccccc2n1C)C1CCS(=O)(=O)C1 (configuration not stated)	-	-	.	-	-	-
CCn1c(SCCN2CCOCC2)nc2c1c(=O)n(C)c(=O)n2C	?	-	-	-	-	-
SMILES	Pf growth 96h	SARS PLP yeast	NS1 inh	Pf growth 48h	HCV inhibitor	AMA1-RON2 inh
COc1ccccc1N1CCN(Cc2ccc3c(c2)OCO3)CC1	.	.	.	.	-	-
O=C(O)c1ccc(/C=N\Nc2ccc(S(=O)(=O)N3CCOCC3)cc2[N+](=O)[O-])cc1	-	-	-	?	-	-
O=C(CCN1CCN(c2ccccc2F)CC1)Nc1ccc2c(c1)OCO2	3.3µM	-	-	-	?	?
COC(=O)c1ccccc1NC(=O)CSc1nc2ccsc2c(=O)n1Cc1ccc(C(=O)O)cc1	.	.	.	.	.	-
CCCc1nnc(SCC(=O)N2CCCC(C)C2)n1CCOC (configuration not stated)	?	-	.	-	-	-
O=c1c2ccccc2nc(-c2ccco2)n1-c1nc2ccccc2s1	1µM	-	-	-	-	-
C[C@@H](CN1C2=NC[C@H](Cc3ccccc3)N2C[C@H]1Cc1ccc(O)cc1)NC(=O)CCC1CCCCC1	14.7µM	-	-	?	-	-
O=c1c2ccccc2nc(-c2ccco2)n1-c1ccccc1	8.3µM	-	-	?	-	-
Cc1ccc(NC(=O)C2CCCN(C3=NS(=O)(=O)c4ccccc43)C2)c(O)c1 (configuration not stated)	15µM	-	.	12µM	-	-
COc1cccc(-c2csc(N3CCN(CC(=O)NNC(=O)c4ccc(Br)cc4)CC3)n2)c1	-	-	-	?	-	-
Cc1ccc(NC(=O)C2CCCN(c3nccc(C)n3)C2)c(C)c1 (configuration not stated)	-	-	-	-	-	-
CN(c1ccccc1)S(=O)(=O)c1ccc(C(=O)Nc2ncccc2O)cc1	9.28µM	-	.	6.57µM	-	-
CSc1ccc(/C=C/C(=O)Nc2ccccc2)cc1	-	-	.	-	-	-
COc1ccc(C2C(C(C)=O)=C(O)C(=O)N2c2ccc(Br)cn2)cc1 (configuration not stated)	4.15µM	-	-	?	-	-
COc1ccc(N(CC(=O)O)S(=O)(=O)c2ccc(C)cc2)cc1Cl	-	-	-	-	-	-
CCOC(=O)c1sc(NC(=O)CCN2CCN(CC)CC2)c(C(=O)OCC)c1C	?	-	.	?	10µM	-
CCc1cc(S(=O)(=O)N2CCN(C(=O)c3ccco3)CC2)ccc1OC	-	-	-	-	-	-
CCOC(=O)c1c(NC(=O)c2cccs2)sc(CC)c1-c1cccs1	10.4µM	-	-	.	.	-
COc1ccc(S(=O)(=O)N2CCOCC2)cc1NS(=O)(=O)c1ccc(F)c(F)c1	.	-	.	.	-	-[11.6 µM]
Cc1onc(-c2c(Cl)cccc2Cl)c1C(=O)Nc1ccc2c(C(F)(F)F)cc(=O)oc2c1	2.33µM	-	-	?	?	-
COc1ccc(O)c(-c2cc(C(F)(F)C(F)F)nc(-c3ccccc3)n2)c1	2.94µM	-	-	13.1µM	?	-
Cc1ccccc1-n1c(-c2ccco2)nc2ccccc2c1=O	-	-	-	?	?	-
Cc1ccc(NC(=O)c2cc(-c3cc(Cl)ccc3C)n[nH]2)cc1NS(C)(=O)=O	.	.	.	.	.	-
CN(c1ccc(OCC(=O)N2CCOCC2)cc1)S(=O)(=O)c1ccc(Cl)cc1	?	-	.	-	-	-
CCOC(=O)c1c(NC(=O)CN2C(=O)NC3(CCCCC3C)C2=O)sc(C)c1C (configuration not stated)	?	-	-	-	-	-
CC(=O)NC1[C@H]([C@H](O)[C@H](O)CO)OC(C(=O)O)=C[C@H]1N=C(N)N (some centres not stated)	-	.	.	-	.	.
C[C@@H](O)[C@@H]1C(=O)N2C(C(=O)O)=C([C@H]3CCCO3)S[C@H]12	-	.	.	-	.	.
Cc1nc(Cl)c(Cl)n1CCOc1ccccc1	?	-	-	8.28µM	-	-
Cc1cccc(N2CC34C=CC(O3)C(C(=O)O)C4C2=O)c1 (configuration not stated)	-	-	-	-	-	-
COc1ccccc1N1CCN(Cc2cc(=O)oc3cc(C)ccc23)CC1	.	.	.	.	.	-

Compound activity from PubChem BioAssay.
